Assay outcomes: PubChem BioAssay, National Center for Advancing Translational Sciences (NCATS)
uPA surface inh: blocks generation of uPA at the cell surface. cell surface uPA generation assay, qHTS. Potency, µM (highest dose often 38.3 µM), without a hit: at the highest dose activity change, negative = inhibition, usual class: inhibitors. actives 0.31% (n = 330,000). AID 540303; active = well fitted inhibition curve with a large enough effect; inconclusive = small, poorly fitted or top-dose-only effect; inactive = no such curve, though single readings can be large or run the other way; tested in mouse RAW 264.7 cells; note: potency is the fitted concentration of half-maximal effect; nearly all actives have a fitted effect of over 55% in size
TDP1 cell noCPT: qHTS for Inhibitors of human tyrosyl-DNA phosphodiesterase 1 (TDP1): qHTS in cells in absence of CPT; DT40 Tdp1-/- hTDP1 cells, no CPT, ATP luminescence, 48 h; Potency, µM (top dose mostly 46.2 µM), inactives show at the top dose activity change, negative = growth inhibition, most hits filed as inhibitors; actives 15% (n = 420,000); note: potency is the fitted concentration of half-maximal effect; nearly all actives have a fitted effect of over 55% in size
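Growth of hTDP1-complemented DT40 Tdp1-knockout cells is measured by ATP luminescence after at least 48 hr compound exposure at 37 °C, with DMSO substituting for the 20 nM CPT used in the parallel screen.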
TDP1 cell CPT: growth inhibition of DT40 Tdp1-/-;hTDP1 cells with camptothecin (screen for TDP1 inhibitors); actives 12% (n = 420,000); AID 686979; Potency, µM (titrated, usually from 46.2 µM), inactives show top-dose activity change, negative = growth inhibition, hits mostly inhibitors; chicken DT40 Tdp1-/-;hTDP1 cells + 20 nM CPT, ATP luminescence, 48 h; note: potency is the fitted concentration of half-maximal effect; nearly all actives have a fitted effect of over 55% in size
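Chicken DT40 Tdp1-/- cells complemented with human TDP1, 400 cells/well, exposed to compounds plus 20 nM camptothecin for at least 48 h at 37 C; viability read as ATP content by CellTiter-Glo luminescence.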
HT1080NT lethal: kills 2HG-producing HT-1080-NT fibrosarcoma cells. HT-1080-NT fibrosarcoma viability, CellTiter-Glo ATP luminescence, 48 h. Potency, µM (titrated, usually from 46.1 µM), for inactives: at the highest dose activity, negative = less viability, actives largely listed as cytotoxic. actives 1.6% (n = 360,000). AID 686970;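 note: NT is the 2HG producing partner of a matched IDH1 knockdown line; potency is the fitted concentration of half-maximal effect; 0% = DMSO-treated cells and -100% = media-only wells without cells; nearly all actives have a fitted effect of over 55% in size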
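Fibrosarcoma NT cells, 750 per well in 5% FBS RPMI, were exposed to compound for 48 hours. Viability: CellTiter-Glo luminescence.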
IL-1B inflam inh: inhibitors of inflammasome signaling (IL-1 beta secretion) | THP-1 LPS/ATP IL-1B secretion, AlphaLISA, 16 h; hits give low values | activity change, % at 57.5 µM | actives 4.7% (n = 360,000) | AID 743279; in the data active = activity change below about -50%; inconclusive = mostly about -30% to -49%
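THP-1 cells pretreated 1 hr with compounds (up to 57.5 uM final), then stimulated with LPS (250 ng/mL final) plus ATP (1.25 mM final); secreted IL-1B measured by AlphaLISA after 16 hr, decreased signal indicating inhibition.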
HT1080 IDH1KD tx: toxicity to HT-1080 IDH1 knockdown cells (counter line) | HT-1080 IDH1 knockdown viability, ATP luminescence, 48 h | Potency, µM (top dose mostly 46.1 µM), for inactives: top-dose activity, negative = toxicity, hits mostly cytotoxic | actives 2% (n = 360,000) | AID 686971;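 note: potency is the fitted concentration of half-maximal effect; 0% = DMSO wells and -100% = cell-free medium wells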
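After a 2 h attachment period, IDH1KD HT-1080 cells took pin-transferred compound for 48 h at 37 °C; ATP-based luminescence after 10 min room-temperature reagent incubation reported viability.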
* hit, by the source's call; ? = inconclusive; . = no result shown. Only some compounds are listed: those with a hit (about 19% of all), similar ones and a draw of the others. Unless noted, calls come from the whole dose curve; as a rule, active = well fitted curve in the direction sought with a large enough effect; inconclusive = small, poorly fitted or top-dose-only effect, or another doubt; inactive = no such curve, though single readings can be large; an effect the other way counts as inactive or inconclusive. Unless noted, % is set by controls: 0 for no effect and ±100 for the full control effect.

SMILES | uPA surface inh | TDP1 cell noCPT | TDP1 cell CPT | HT1080NT lethal | IL-1B inflam inh | HT1080 IDH1KD tx
CS(=O)(=O)c1ccc2nc(NC(=O)c3cc4ccccc4o3)sc2c1 | -5.1% | ? | ? | -7.7% | 1.1 | -4.4%
CN(C)CCCn1cc(C2=C(c3c[nH]c4ccccc34)C(=O)NC2=O)c2ccccc21 | . | 23.7µM* | -121.7% | . | . | .
Cc1ccc(S(=O)(=O)c2nc(-c3ccc(F)cc3)oc2SCC(=O)NC2CCCCC2)cc1 | . | ? | -2.1% | . | . | .
O=C(Nc1ccc(Cl)cc1F)c1cnc2sc(N3CCOCC3)nn2c1=O | . | 2.4% | -1.9% | . | . | .
COc1ccc(CCNCC(O)Cn2c3ccccc3c3ccccc32)cc1OC (configuration not stated) | ? | 11.6µM* | 13µM* | -6.0% | -54.9* | 23.1µM*
CCOC(=O)Cc1c(C)nc2c(-c3ccccc3)c(-c3ccccc3)[nH]n2c1=O | . | 16.4µM* | ? | ? | 18.2 | ?
CCOC(=O)N1CCN(CC(O)COc2ccc(OC)cc2C(C)(C)C)CC1 (configuration not stated) | -2.5% | ? | ? | 7.6% | 10.9 | -2.5%
CC1C(=O)Nc2ccc(S(=O)(=O)N3CCN(c4cccc(Cl)c4)CC3)cc2NC1=O (configuration not stated) | -2.1% | ? | 18.4µM* | -20.6% | 19.5 | -1.7%
O=C(C[n+]1cccc(Cl)c1)c1ccc(F)cc1 | . | -18.0% | -2.1% | . | . | .
COc1ccc(N2CCN(C(=O)CSc3nnc(C4CC4)n3C3CC3)CC2)cc1 | . | -6.2% | -16.3% | 7.6% | 7.1 | 8.2%
COc1ccccc1N1CCN(C(=O)c2cc(-c3cccc(Cl)c3)on2)CC1 | . | 12.6µM* | ? | 8.4% | 10.9 | 10.1%
O=c1[nH]cccc1-c1nc2ccccc2n1Cc1ccccc1F | -1.6% | 29.1µM* | 20.6µM* | 10.5% | 2.8 | 3.3%
CCOC(=O)c1ccc(NC(=O)CCc2nc3cccnc3n2Cc2cccs2)cc1 | . | 18.4µM* | ? | . | . | .
O=C(O)c1ccccc1NS(=O)(=O)c1ccc(NNC(=S)Nc2ccc(OC(F)F)cc2)c([N+](=O)[O-])c1 | 2.1% | -29.3% | ? | -0.3% | -50.9* | -7.6%
O=C(C[n+]1cccc2cc(Cl)ccc21)c1ccc2ccccc2c1 | . | 3.98µM* | 5.01µM* | . | . | .
Cc1ccc(N(C)C(=O)c2ccc(CNc3c(N4CCC(C)CC4)c(=O)c3=O)cc2)cc1 | 0.2% | ? | ? | 21.4% | 10.9 | 16.5%
COc1ccc(CCNCC(O)COc2cccc(Br)c2)cc1OC (configuration not stated) | 0.4% | ? | ? | -15.9% | -61.2* | -19.2%
CCc1cc2c(CN3CCN(Cc4ccccc4)CC3)cc(=O)oc2cc1O | -0.6% | 18.4µM* | 16.4µM* | -24.0% | ? | -24.7%
CCC(=O)Nc1ccc(/C(C)=N/NC(=O)c2c(Br)c(C)nn2C)cc1 | -29.2% | 14.6µM* | ? | -4.3% | -2.6 | -7.6%
N#C/C(C(=O)NCc1ccccc1)=C1/N=C(NC(=O)c2ccco2)c2ccccc21 | 1.6% | ? | ? | -21.1% | -17.6 | -8.8%
Cc1ccc(-c2[nH]ncc2/C=N/n2c(COc3ccccc3C)nc3ccccc3c2=O)cc1 | -3.0% | 16.4µM* | 20.6µM* | ? | -99.4* | ?
CCNC(=O)C1(C)CCN(C(=O)c2ccc3c(c2)OCO3)C1 (configuration not stated) | . | 2.3% | 18.8% | 28.9% | 0.0 | 10.9%
CN(CC(=O)Nc1cccc(F)c1)C(=O)CCN1C(=O)C2CC=CCC2C1=O (configuration not stated) | 14.8% | -4.5% | -18.2% | -1.7% | 44.5 | -2.1%
COc1cccc(/C=C/c2nc(C#N)c(NCCc3ccc(OC)c(OC)c3)o2)c1 | . | -87.1% | ? | . | . | .
CCC(=O)N(C)C[C@H]1Oc2ncc(C#Cc3ccncc3)cc2C(=O)N([C@@H](C)CO)C[C@@H]1C | . | -5.2% | 26.7% | 7.5% | 12.3 | 3.0%
SMILES | uPA surface inh | TDP1 cell noCPT | TDP1 cell CPT | HT1080NT lethal | IL-1B inflam inh | HT1080 IDH1KD tx
O=[N+]([O-])c1ccccc1CN1CCN(Cc2ccccn2)CC1 | 2.7% | ? | 25.9µM* | 3.1% | -9.2 | 1.2%
O=C(c1cc(COc2cccc(C(F)(F)F)c2)on1)N1CCCC1 | . | ? | ? | 0.5% | ? | -10.8%
Cc1nn(-c2ccccc2)c(C)c1/C=N/NC(=O)c1cc(C(C)(C)C)[nH]n1 | -6.3% | ? | ? | -6.0% | -26.1 | -8.9%
CCCCCCn1c(N2CCN(c3ccccc3)CC2)nc2c1c(=O)n(C)c(=O)n2C | . | 20.6µM* | ? | 11.9% | -2.0 | -0.8%
C=CCNc1ncnc2c1[nH]c1ccc(C)cc12 | ? | 20.6µM* | 29.1µM* | ? | -101.5* | ?
O=C(NCc1cccc(Br)c1)C1CC(c2ccccc2C(F)(F)F)=NO1 (configuration not stated) | ? | 18.4µM* | ? | ? | -4.8 | ?
C[C@@]12C(=O)N(c3cccc(F)c3)C(=O)N1[C@H](c1ccc(F)cc1)[C@@H]1C(=O)N(C3CCCCC3)C(=O)[C@@H]12 | 3.9% | ? | 20.6µM* | -5.7% | -6.7 | -11.6%
COc1ccc(NC(=O)CSc2nc(-c3cccc(C)c3)[nH]c2-c2ccccc2)cc1OC | . | 6.51µM* | 9.2µM* | . | . | .
CC(C)(C)c1ccc(CC(=O)N2CCC2(C)C(=O)NS(=O)(=O)c2ccccc2Cl)cc1 (configuration not stated) | . | 3.9% | 18.3% | ? | 28.7 | 19.9%
CCCCN(C(=O)CSc1n[nH]c(-c2ccc(C)cc2)n1)c1c(N)n(CCCC)c(=O)[nH]c1=O | -4.9% | -14.5% | -2.3% | 1.9% | 2.6 | 13.3%
Cn1c2ccccc2c2c(C(=O)N3CCN(c4ccccc4)CC3)cn(C3CCCC3)c(=O)c21 | -2.1% | 8.2µM* | 25.9µM* | ? | -28.6 | -27.5%
CCOC(=O)CSc1nc2c(c(=O)[nH]c(=O)n2C)n1C/C=C(/C)Cl | 5.8% | -24.5% | 2.7% | -0.9% | 5.8 | -2.9%
CC1=CC(=O)Nc2ncccc2O1 | . | ? | ? | -29.5% | 9.8 | -18.5%
